The record followed here is PubChem BioAssay (NCI).

Compounds without any hit were thinned out: in the full panel of roughly 83,000, 20% have a hit.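 Activity criterion: percent growth below 10, measured after cells in 96-well plates were exposed to a single compound concentration for 48 hours.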 Values without a mark were called inactive. Activity calls are given as the source filed them.

The test system of this test is K-562 leukemia. The test can be described thus: NCI-60 one-dose screen, 48 h (100 = growth as untreated, 0 = no growth, -100 = all killed). As to conditions: 10 µM.
Regarding `CCOC(=O)c1sc2ncnc(Nc3ccc4c(cnn4C(=O)Nc4ccccc4)c3)c2c1C`, the growth is 91.6%. Next, `CCOC(=O)c1cc(C(=O)c2ccc(Cl)cc2)n2ccc(-c3cc[n+](CC(=O)c4ccc(OC)cc4)cc3)cc12`: -52.9% (active); `CC(CN(C)C)Oc1ccc(OC(C)CN(C)C)c2c1C(=O)c1ccccc1C2=O` (stereo not given): 24.5%. Next, `N#Cc1c(-c2ccc(Cl)cc2)n(O)c2ccccc12`: 11.6%; `C=CCN(CC=C)C(=O)[C@H](CC)[C@@H]1CC[C@@H](C)[C@@H]([C@H](C)[C@@H](O)[C@@H](C)C(=O)[C@H](CC)C2O[C@]3(C=CC(=O)[C@]4(CC[C@@](C)([C@H]5CC[C@](O)(CC)[C@H](C)O5)O4)O3)[C@H](C)C[C@@H]2C)O1` (stereo not given in full): 18.7%. On to `COc1cc(C2C(C#N)=C(N)Oc3cc(O)ccc32)cc(OC)c1OC` (stereo not given), for which the growth is 9.12% (active). With `O=C(CI)OCC(COC(=O)CI)OC(=O)CI` the figure was 41.6%; with `Cc1ccc(C(=O)C2C(=O)C3CCC2C3)cc1` (stereo not given), 102%. Next, `CCc1ccc(C2=NN(c3ccc(S(C)(=O)=O)cc3)C(=O)CC2)cc1`: 10.4%; `CC(C)(C)c1ccc(S(=O)(=O)Oc2ccc(NC(=O)C3CCCCC3)cc2)cc1`: 27%. `N#CC1=CC2CN(Cc3ccccc3)C1C1C(=O)N(c3ccccc3)C(=O)C21` (stereo not given): the growth was 92.4%. As to `CN(C)CCCOc1ccccc1NC1=C(Cl)C(=O)C(Nc2ccccc2OCCCN(C)C)=C(Cl)C1=O`, the growth was -25.3% (active).

With `CCOC(=O)c1cc(C(=O)c2cc(OC)c(OC)c(OC)c2)n2c1ccc1c3cccnc3ccc12`, the growth was 12.9%. With `COc1cc2cc(Oc3ccc(NC(=O)c4ccccc4)cc3)c(C)nc2cc1OC` the figure was 88.1%; with `COC(=O)c1cc2oc(/C=C3/SC(=S)N(N)C3=O)cc2n1Cc1ccccc1`, 7.35% (active). With `CC[C@@H](C(=O)[C@@H](C)[C@@H](O)[C@H](C)[C@@H]1O[C@@H]([C@@H](CC)C(=O)N(CC)CC)CC[C@@H]1C)C1O[C@]2(C=CC(=O)[C@]3(CC[C@@](C)([C@H]4CC[C@](O)(CC)[C@H](C)O4)O3)O2)[C@H](C)C[C@@H]1C` (stereo not given in full) the figure was 19.3%; with `Cc1ccc(N=Nc2ccccc2)cc1`, 112%. Next, `COc1cc(-c2nn(-c3cccc(NC(=O)CCNc4ccc(N5CCOCC5)cc4)c3)cc2-c2ccncc2)ccc1Cl`: 11.2%; `O=c1oc2c(cc1-c1ccc(F)cc1)C(O)Oc1ccccc1-2` (stereo not given): 66.7%. Consider `CCOC(=O)c1cc(C(=O)c2cc(OC)c(OC)c(OC)c2)n2ccc(-c3cc[n+](CC(=O)c4cc(OC)c(OC)c(OC)c4)cc3)cc12`, for which the growth was -44.5% (active). Next, `CC(CN(C)C)Oc1ccccc1NC1=C(Cl)C(=O)C(Nc2ccccc2OC(C)CN(C)C)=C(Cl)C1=O` (stereo not given): -11.2% (active).

As to `O=C(CCCSc1nc(-c2ccc(Cl)cc2)cc(-c2ccc(Cl)cc2)n1)NO`, the growth is 5.07% (active). Next, `CC[C@@H]1NC(=O)[C@H]([C@H](O)[C@H](C)C/C=C/c2ccc(CN3C(=O)CCCC3=O)cc2)N(C)C(=O)[C@H](C(C)C)N(C)C(=O)[C@H](CC(C)C)N(C)C(=O)[C@H](CC(C)C)N(C)C(=O)[C@@H](C)NC(=O)[C@H](C)NC(=O)[C@H](CC(C)C)N(C)C(=O)[C@H](C(C)C)NC(=O)[C@H](CC(C)C)N(C)C(=O)CN(C)C1=O`: 39.6%; `CCNc1nc(C(F)(F)F)nc2c1sc(=S)n2-c1ccccc1`: 103%. Next, `COc1cc2c3c(n(C4CCN(C)CC4)c(=O)c2cc1OC)-c1cc2c(cc1C3=O)OCO2`: 81.2%; `Cc1cc(C)nc(NS(=O)(=O)c2ccc(Nc3nc4nc(NCc5ccccc5)nc(-c5ccc(O)cc5)c4c(=O)[nH]3)cc2)n1`: 37.8%; `Oc1ccc(/C=N/N=C2c3ccccc3-c3ccccc32)c(O)c1`: 64.8%. With `CN1CCN(CC(=O)Nc2cccc(-n3cc(-c4ccncc4)c(-c4ccc(Cl)c(O)c4)n3)c2)CC1` the figure was 11.8%. For the compound `CNS(=O)(=O)Oc1ccc(-c2ccc3occc3c2)cc1`, the growth is 89.1%.

Take `Cc1n[nH]c(C)c1N=Nc1cccc2c1C(=O)c1ccccc1C2=O`: the growth is 85.6%.

For `Clc1ccc(C2=NN=C3C(Cc4ccccc4)=Nc4ccccc4N3C2)cc1`, the growth is 30.1%. Next, `CCOC(=O)N/N=C/c1ccc(OC)c(OC)c1`: 99.9%; `COc1cc(-c2nn(-c3cccc(NC(=O)NCCNC(=O)c4ccccc4)c3)cc2-c2ccncc2)ccc1Cl`: 5.31% (active); `CCOC(=O)c1cc(C(=O)c2cc(OC)c(OC)c(OC)c2)n2ncc3ccccc3c12`: 23%. Next, `NC1=CC(=O)C(=O)c2cccnc21`: 88.4%; `COc1ccc(Cl)cc1Nc1nc(C(F)(F)F)ccc1C(=O)N/N=C/c1cc(OC)c(OC)c(OC)c1`: 24.1%.

For the compound `COc1ccc(C(c2ccc(OCCN(C)C)cc2)c2cc3ccccc3c3ccccc23)cc1` (stereo not given), the growth is -29.9% (active). With `COc1cc(C(=O)/C=C/c2c[nH]c3ccccc23)cc(OC)c1OC` the figure was 11.3%. On to `CC(C)(C)OC(=O)CC(S(=O)(=O)c1ccccc1)S(=O)(=O)c1ccccc1`, for which the growth was 43.9%. With `CC(C)(C)OC(=O)CN1CCc2c(sc3ncnc(N/N=C/c4cccc5ccccc45)c23)C1` the figure was 6.22% (active).
